Values joined by “and” are separate entries in the source; they are usually repeats but may differ in a detail not shown here. Identical values can stand only once. Screen size: about 16,000 compounds; about 4,000 (25%) were called active. Another 26% or so got no clear call; they are omitted. Calls follow the shape of the dose curve; as a rule, active = well fitted curve in the direction sought with a large enough effect; inconclusive = small, poorly fitted or top-dose-only effect, or effect the other way; inactive = no such curve, though single readings can be large or run the other way. Only a sample is shown. Some compounds were tested as several samples or in several runs, with calls that do not always agree.
% is scaled to controls: 0 for no effect and ±100 for the full control effect.

This assay deals with Cytochrome P450 2C9 (Homo sapiens) (UniProt P11712). The assay is described as follows: Cytochrome panel assay with activity outcomes. Particulars: recombinant CYP, pro-luciferin dealkylation, luminescence, p450-cyp2c9; series mostly up to 57.1 µM; activity, negative = inhibition: at the top concentration.
Sequence of Cytochrome P450 2C9 (Homo sapiens) (P11712 whole entry, looked up): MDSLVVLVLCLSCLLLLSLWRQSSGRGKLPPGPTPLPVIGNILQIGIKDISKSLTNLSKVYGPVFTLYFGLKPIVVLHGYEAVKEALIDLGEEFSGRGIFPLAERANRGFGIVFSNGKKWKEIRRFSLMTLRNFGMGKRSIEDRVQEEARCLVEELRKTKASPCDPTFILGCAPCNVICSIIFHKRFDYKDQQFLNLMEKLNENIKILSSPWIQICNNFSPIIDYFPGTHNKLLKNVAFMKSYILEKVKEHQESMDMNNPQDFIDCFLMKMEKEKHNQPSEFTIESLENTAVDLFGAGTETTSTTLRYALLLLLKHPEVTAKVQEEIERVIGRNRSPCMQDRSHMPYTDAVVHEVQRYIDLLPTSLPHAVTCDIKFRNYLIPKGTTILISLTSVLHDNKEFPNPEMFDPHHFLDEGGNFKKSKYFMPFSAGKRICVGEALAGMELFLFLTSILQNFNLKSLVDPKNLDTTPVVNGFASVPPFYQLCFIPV
With `COc1ccccc1N1CCN(c2nc(-c3ccccc3)cc(C(F)(F)F)n2)CC1`, the AC50 is 5.62 µM (active). In the case of `O=C(O)c1ccc(Oc2nc3ccccc3s2)cc1`, the activity, negative = inhibition was -27% [at 11.4 µM] (inactive).

On to `CN1CC(c2ccccn2)C2(SC(=S)N(Cc3ccccc3)C2=O)C12C(=O)Nc1ccccc12` (stereo unspecified), for which the AC50 was 4.47 µM (active).

In the case of `Cc1noc(C)c1-c1cncnc1Nc1ccccc1`, the activity, negative = inhibition is -0.353% [at 2.29 µM] (inactive).

Take `O=C(Nc1ccc2nc(SCc3ccc(Cl)cc3)sc2c1)c1ccccc1C(=O)N1CCOCC1`: the “activity, negative = inhibition” value was -9.43% (inactive). Same read-out and setting: with `CC(C)=CCC/C(C)=C/CO/N=C1/C[C@@H](O)[C@@H](O)[C@@H]2[C@@H]3C(=O)N(Cc4ccccc4)C(=O)[C@H]3CC[C@@H]12` the figure was 24.4% [at 11.4 µM] (inactive).

Take `CC(=O)c1cccc(NC=C2C(=O)OC3(CCCCC3)OC2=O)c1`: the AC50 entry is “inactive”. The same measure, in the same setting: to `N#Cc1nc(COc2ccccc2Cl)oc1NCc1ccco1` belongs 1.78 µM (active); to `COc1cccc(C(=O)n2c(SC)nc3cc4c(cc32)OCCO4)c1`, 20 µM (active). Still for that read-out and setting: to `CSc1nc(Sc2cccc(Cl)c2)c2ccccc2n1` belongs 0.251 µM (active). Consider `Cc1ccc2[nH]c3nc(CCCn4ccnc4-c4ccccc4)nnc3c2c1`, for which the activity, negative = inhibition is -17.6% [at 11.4 µM] (inactive). For `CC(C)=CCC/C(C)=C/CO/N=C1/C[C@@H](O)[C@@H](O)[C@@H]2[C@@H]3C(=O)N(Cc4ccccc4)C(=O)[C@H]3CC[C@H]12`, the activity, negative = inhibition was -1.37% [at 11.4 µM] (inactive). The same measure, in the same setting: with `CC(C)(C)c1cc(C(=O)O)c(CN2CCCCC2)o1` the figure was -7.32% (inactive). On the same count and under the same terms, to `CN(C)CC(C)(C)CN1c2ccccc2Sc2ccccc21` belongs -2.35% [at 11.4 µM] (inactive). Consider `S=C1NC2=C(C(c3ccc(Br)cc3)N1)N1CCC2CC1` (stereo unspecified), for which the AC50 was 22.4 µM (active). For `CC(C)C(CCNC(=O)CC(Cc1ccccc1)c1ccco1)c1ccco1` (stereo unspecified), the half-maximal activity concentration (AC50) was 2.82 µM (active). As to `CN(C)c1ncc2nc(-c3cc(F)cc(F)c3)c(=O)n(C[C@H]3CCCO3)c2n1`, the “activity, negative = inhibition” value is 19.4% (inactive). Consider `NC(=O)c1ccc(N2CCCCC2)c(N2C(=O)C3CC=CCC3C2=O)c1` (stereo unspecified), for which the “activity, negative = inhibition” value was -18.8% (inactive). As for `Fc1ccc(Nc2ncncc2-c2ccccc2C(F)(F)F)cc1`, the activity, negative = inhibition is -4.04% [at 2.29 µM] (inactive). Turning to `C1CCc2c(nc3nnnn3c2NC2CCCC2)C1`, the “activity, negative = inhibition” value was -36.8% (inactive). On to `O=C(O)c1ccccc1N/N=C\c1ccnc2ccccc12`, for which the “activity, negative = inhibition” value was -98.6% (inactive).

Take `CCCC[C@@H]1C[C@H]1C(NC(=O)c1cccs1)c1ccc(C(F)(F)F)cc1` (stereo partly specified): the AC50 is 1.58 µM (active). Consider `CCN(CC)CCN1c2ccccc2Sc2ccc3ccccc3c21`, for which the activity, negative = inhibition was 0.978% [at 11.4 µM] (inactive). Same read-out and setting: to `Clc1ccccc1-c1nc(-c2ccncc2)no1` belongs -19.4% [at 11.4 µM] (inactive); to `CC(C)(C)CNC(CO)C12CC3CC(CC(C3)C1)C2` (stereo unspecified), -9.91% (inactive). For the molecule `Cc1ccc(NC(=O)c2ccc(NCC3CCCO3)c([N+](=O)[O-])c2)cc1Cl` (stereo unspecified), the half-maximal activity concentration (AC50) is 1.12 µM (active). Regarding `COc1ccc(OC)c(CNC(=O)CCNC(=O)Cn2ccc3ccccc3c2=O)c1`, the “activity, negative = inhibition” value was -1.88% (inactive). Turning to `C[C@@H]1CCCN(CP(=O)(c2ccccc2)c2ccccc2)C1`, the activity, negative = inhibition is -15.6% [at 11.4 µM] (inactive). On the same count and under the same terms, with `CN(C)CCn1c(C(=O)O)cc2ccccc21` the figure was -16.7% (inactive). As to `COc1cccc(C(CC(=O)Nc2cccc3ccccc23)NC(=O)c2ccccc2)c1` (stereo unspecified), the AC50 is 0.251 µM (active). Consider `CC1=C(CC(=O)O)c2cc(F)ccc2/C1=C\c1ccc(S(C)=O)cc1` (stereo unspecified), for which the AC50 result is “inactive and 12.6 µM (active)”. Consider `OC[C@@H](O)CN1CCN(c2ccccc2)CC1`, for which the activity, negative = inhibition was 5.85% [at 25.6 µM] (inactive).

Turning to `CNc1ncncc1-c1ccccc1C`, the activity, negative = inhibition is -4.77% [at 2.29 µM] (inactive). For `CCN(CC)c1ccc(NC(=O)CSc2nnc3nc(C)cc(C)n23)cc1`, the “activity, negative = inhibition” value was -15.7% (inactive). The same measure, in the same setting: to `COc1ccc(C2C(C(=O)N3CCN(C)CC3)c3ccccc3C(=O)N2C2CCCCC2)cc1` (stereo unspecified) belongs -14% (inactive); to `CCCCCCCCCCCCCCCC(=O)NC(C)C`, -0.628% (inactive). For the molecule `COc1ccc(Oc2ncc3nc(-c4cccs4)c(=O)n(C)c3n2)cc1`, the AC50 was 3.16 µM (active). For `N#CCCn1c(=O)c(-c2cc(F)cc(F)c2)nc2cnc(Nc3ccccc3)nc21`, the “activity, negative = inhibition” value is 18.7% (inactive). On the same count and under the same terms, with `COCCn1c(=O)c(-c2ccc(F)c(F)c2)nc2cncnc21` the figure was -22.3% (inactive).

Take `Cc1ccc(OCC(O)Cn2c3ccccc3c3ccccc32)cc1` (stereo unspecified): the AC50 is 4.47 µM (active).

As for `CCCn1c(CC)nc([N+](=O)[O-])c1S(=O)(=O)c1ccccc1`, the “activity, negative = inhibition” value was 5.38% (inactive). As to `O=C(Nc1ccc(-n2nncc2-c2ccco2)cc1)c1cc2ccccc2oc1=O`, the AC50 was 2.24 µM (active). Turning to `CN(C)C(=O)c1ccc(-c2nccc(NCc3cccs3)n2)cc1`, the activity, negative = inhibition is 10.6% [at 2.29 µM] (inactive).

As to `CCn1c2ccccc2c2cc(NC(=O)C/C(C)=N/NC(=O)c3ccccc3N)ccc21`, the concentration at half-maximal activity (AC50) is 35.5 µM (active).

Consider `C=C(C)C1CC=C(C)/C(=N/NC(=O)c2ccc(NC(=O)c3cccc(C)c3)cc2)C1` (stereo unspecified), for which the AC50 is 1.58 µM (active). `Clc1ccc2c(N3CCC(CCC4CCN(c5ncnc6cc(Cl)ccc56)CC4)CC3)ncnc2c1`: the activity, negative = inhibition was -21% [at 11.4 µM] (inactive).

In general, AC50 refers to the concentration at which the activity in the assay is half-maximal.

The record behind these values is PubChem BioAssay AID1851 (National Center for Advancing Translational Sciences (NCATS), 2009).
